Test results reported in the supplement of paper PMC11732987, “Enantioselective OTUD7B fragment discovery through chemoproteomics screening and high-throughput optimisation” (Communications Chemistry, 2025).

Experiments:
Assay in all cases: log2 ratio of Biotin-Ahx-Ub-VS probe labelling (fragment/DMSO); higher = less target engagement (more negative = stronger competition), active = hit call of the paper (q ≤ 0.05, log2 ratio ≤ -1)
Settings in all cases: compound concentration: 200 uM; treatment time: 3 h
USP42 = target: T1, USP42 (UniProt Q9H9J4)
T1 sequence (whole entry): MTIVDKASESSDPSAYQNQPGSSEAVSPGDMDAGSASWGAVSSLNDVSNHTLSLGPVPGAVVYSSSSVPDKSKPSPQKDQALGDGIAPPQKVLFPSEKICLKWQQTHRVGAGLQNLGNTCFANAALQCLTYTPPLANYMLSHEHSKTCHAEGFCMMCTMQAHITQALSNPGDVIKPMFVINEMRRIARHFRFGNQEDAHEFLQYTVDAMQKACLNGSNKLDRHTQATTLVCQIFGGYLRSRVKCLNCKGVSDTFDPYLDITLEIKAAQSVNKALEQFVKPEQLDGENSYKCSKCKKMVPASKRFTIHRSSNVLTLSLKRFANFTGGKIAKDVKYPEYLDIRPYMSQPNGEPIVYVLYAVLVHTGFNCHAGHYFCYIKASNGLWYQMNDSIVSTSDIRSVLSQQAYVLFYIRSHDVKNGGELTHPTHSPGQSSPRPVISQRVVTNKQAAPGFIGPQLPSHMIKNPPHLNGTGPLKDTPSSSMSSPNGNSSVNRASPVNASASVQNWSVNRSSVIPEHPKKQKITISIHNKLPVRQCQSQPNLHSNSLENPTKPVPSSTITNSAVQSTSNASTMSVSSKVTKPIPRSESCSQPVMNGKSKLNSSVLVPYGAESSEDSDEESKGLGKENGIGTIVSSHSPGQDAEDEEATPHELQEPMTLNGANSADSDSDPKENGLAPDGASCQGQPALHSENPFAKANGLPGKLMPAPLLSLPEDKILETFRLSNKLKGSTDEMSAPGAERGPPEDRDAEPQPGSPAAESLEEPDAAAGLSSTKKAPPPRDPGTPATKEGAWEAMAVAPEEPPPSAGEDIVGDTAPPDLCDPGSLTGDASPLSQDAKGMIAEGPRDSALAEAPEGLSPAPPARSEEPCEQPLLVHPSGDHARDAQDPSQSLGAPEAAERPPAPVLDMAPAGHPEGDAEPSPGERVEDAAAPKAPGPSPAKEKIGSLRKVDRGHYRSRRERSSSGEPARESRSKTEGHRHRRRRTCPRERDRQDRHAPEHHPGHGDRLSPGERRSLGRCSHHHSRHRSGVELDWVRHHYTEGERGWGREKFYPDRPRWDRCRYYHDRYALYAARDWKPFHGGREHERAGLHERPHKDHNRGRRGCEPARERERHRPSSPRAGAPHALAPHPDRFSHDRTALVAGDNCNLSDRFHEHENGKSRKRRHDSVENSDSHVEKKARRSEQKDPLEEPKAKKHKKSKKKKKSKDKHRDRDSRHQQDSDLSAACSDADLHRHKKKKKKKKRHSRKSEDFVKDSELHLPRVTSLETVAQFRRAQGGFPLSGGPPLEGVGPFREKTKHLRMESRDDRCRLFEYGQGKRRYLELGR
Summary of the method: (§1)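 Using Biotin-Ahx-Ub-VS at 0.5 µM final for 1 h, DUBs were labelled in HEK293T lysate (495 µg per sample) that had first been treated in triplicate with fragment at 200 µM or vehicle for 3 h. NeutrAvidin enrichment, LysC and trypsin digestion and diaPASEF LC-MS/MS followed. Spectronaut label-free quantities were global-median-normalised. Values are average log2 fragment/vehicle ratios by unpaired t-test, using proteins with ≥2 unique peptides.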

USP46 = USP46 (UniProt P62068)
Chain of USP46 (P62068 whole entry): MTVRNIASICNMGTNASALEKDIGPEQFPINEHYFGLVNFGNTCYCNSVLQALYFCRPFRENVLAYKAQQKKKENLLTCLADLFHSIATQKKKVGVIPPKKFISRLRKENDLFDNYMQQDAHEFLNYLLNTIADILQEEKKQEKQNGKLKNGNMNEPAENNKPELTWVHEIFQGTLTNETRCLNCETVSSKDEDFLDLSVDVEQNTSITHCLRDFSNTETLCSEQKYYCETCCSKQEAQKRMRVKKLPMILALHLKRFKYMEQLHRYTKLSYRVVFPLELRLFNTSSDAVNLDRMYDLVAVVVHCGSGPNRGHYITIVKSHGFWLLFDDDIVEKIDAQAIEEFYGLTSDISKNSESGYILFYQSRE
Summary of the method: as §1

USP47 = target: T2, USP47 (UniProt Q96K76)
T2 sequence (whole entry): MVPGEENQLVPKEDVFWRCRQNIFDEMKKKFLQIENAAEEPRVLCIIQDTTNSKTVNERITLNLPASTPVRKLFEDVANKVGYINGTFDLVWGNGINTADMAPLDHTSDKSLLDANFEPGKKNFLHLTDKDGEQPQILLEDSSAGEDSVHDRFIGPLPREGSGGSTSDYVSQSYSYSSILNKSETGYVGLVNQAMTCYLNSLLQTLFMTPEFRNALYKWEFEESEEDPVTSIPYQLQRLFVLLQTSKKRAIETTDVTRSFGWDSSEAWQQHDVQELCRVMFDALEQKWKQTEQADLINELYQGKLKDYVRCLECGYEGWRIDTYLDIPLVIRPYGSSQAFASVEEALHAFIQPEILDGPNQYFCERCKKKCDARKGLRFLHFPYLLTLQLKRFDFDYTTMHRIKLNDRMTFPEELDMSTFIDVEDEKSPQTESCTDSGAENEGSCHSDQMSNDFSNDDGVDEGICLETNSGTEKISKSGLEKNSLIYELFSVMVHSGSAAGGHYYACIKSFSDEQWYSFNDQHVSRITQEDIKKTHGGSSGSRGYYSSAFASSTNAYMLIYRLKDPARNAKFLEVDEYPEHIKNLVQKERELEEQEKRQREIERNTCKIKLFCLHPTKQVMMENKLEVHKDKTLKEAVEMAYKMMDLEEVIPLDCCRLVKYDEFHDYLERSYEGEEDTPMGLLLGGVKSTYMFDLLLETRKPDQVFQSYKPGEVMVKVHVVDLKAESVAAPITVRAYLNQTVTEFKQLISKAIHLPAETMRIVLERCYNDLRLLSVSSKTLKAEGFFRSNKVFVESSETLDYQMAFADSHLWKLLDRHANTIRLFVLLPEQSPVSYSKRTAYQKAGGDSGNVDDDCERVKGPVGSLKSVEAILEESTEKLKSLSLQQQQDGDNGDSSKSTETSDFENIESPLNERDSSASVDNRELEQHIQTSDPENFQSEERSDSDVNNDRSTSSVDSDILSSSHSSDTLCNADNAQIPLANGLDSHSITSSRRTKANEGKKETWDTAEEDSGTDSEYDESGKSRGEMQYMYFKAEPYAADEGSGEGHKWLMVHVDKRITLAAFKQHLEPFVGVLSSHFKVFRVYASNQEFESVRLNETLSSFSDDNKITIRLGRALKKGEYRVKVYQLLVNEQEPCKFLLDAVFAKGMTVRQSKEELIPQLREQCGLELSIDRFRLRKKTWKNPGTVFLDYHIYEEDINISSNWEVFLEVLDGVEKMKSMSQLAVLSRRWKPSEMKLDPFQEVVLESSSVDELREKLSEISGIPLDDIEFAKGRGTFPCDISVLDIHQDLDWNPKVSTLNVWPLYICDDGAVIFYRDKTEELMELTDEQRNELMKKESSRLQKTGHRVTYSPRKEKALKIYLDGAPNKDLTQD
Summary of the method: as §1

USP48 = target: T3, USP48 (UniProt Q86UV5)
T3 sequence (whole entry): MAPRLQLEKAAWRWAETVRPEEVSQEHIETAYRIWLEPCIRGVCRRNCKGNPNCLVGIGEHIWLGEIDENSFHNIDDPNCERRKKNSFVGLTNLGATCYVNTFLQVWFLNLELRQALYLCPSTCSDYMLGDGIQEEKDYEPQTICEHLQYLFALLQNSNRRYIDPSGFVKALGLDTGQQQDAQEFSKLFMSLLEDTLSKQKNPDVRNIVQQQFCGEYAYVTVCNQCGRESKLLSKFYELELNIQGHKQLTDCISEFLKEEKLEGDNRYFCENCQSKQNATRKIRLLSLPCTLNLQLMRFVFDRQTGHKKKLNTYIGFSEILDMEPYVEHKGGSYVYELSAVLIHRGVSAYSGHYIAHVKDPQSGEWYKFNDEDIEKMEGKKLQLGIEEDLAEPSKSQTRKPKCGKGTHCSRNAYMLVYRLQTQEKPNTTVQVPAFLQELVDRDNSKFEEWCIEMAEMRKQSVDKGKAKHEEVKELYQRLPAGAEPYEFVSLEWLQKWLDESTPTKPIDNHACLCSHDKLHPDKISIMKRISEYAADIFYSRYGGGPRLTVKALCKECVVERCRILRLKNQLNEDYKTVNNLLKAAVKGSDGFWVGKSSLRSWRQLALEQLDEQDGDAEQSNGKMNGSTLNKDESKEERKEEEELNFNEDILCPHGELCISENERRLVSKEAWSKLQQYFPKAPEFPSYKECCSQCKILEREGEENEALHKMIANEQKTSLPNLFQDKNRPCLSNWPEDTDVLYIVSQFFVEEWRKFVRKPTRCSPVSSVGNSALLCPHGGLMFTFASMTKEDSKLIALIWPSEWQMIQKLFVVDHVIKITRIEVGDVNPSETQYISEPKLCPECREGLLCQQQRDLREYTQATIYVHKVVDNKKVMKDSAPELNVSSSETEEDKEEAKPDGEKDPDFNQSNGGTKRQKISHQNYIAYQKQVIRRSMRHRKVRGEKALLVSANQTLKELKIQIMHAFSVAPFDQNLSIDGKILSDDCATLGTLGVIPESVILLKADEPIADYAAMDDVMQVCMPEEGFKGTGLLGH
Summary of the method: as §1

USP5 = target: T4, USP5 (UniProt P45974)
T4 sequence (whole entry): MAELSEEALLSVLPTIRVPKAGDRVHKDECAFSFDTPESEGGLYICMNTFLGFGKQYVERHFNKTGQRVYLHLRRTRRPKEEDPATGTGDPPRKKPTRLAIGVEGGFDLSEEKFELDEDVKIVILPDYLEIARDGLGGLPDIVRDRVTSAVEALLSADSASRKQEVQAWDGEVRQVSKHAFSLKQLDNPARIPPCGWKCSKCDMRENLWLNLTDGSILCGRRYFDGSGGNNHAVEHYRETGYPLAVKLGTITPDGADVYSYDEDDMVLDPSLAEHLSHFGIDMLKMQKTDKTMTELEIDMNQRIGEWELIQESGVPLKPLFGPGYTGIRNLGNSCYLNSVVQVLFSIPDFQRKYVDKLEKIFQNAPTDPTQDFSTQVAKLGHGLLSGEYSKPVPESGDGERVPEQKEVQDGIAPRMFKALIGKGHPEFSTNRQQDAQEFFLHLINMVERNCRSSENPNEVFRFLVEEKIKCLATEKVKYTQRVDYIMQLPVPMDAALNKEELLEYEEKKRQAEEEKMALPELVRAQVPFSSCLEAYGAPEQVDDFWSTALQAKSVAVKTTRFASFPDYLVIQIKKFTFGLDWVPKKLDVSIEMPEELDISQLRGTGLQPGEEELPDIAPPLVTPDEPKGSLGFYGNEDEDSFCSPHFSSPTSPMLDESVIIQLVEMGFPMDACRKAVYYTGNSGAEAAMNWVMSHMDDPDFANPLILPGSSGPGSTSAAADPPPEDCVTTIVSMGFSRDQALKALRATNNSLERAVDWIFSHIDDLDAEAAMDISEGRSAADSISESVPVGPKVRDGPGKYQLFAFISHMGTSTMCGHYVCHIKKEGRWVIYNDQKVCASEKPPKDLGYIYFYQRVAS
Summary of the method: as §1

USP54 = USP54 (UniProt Q70EL1)
Chain of USP54 (Q70EL1 whole entry): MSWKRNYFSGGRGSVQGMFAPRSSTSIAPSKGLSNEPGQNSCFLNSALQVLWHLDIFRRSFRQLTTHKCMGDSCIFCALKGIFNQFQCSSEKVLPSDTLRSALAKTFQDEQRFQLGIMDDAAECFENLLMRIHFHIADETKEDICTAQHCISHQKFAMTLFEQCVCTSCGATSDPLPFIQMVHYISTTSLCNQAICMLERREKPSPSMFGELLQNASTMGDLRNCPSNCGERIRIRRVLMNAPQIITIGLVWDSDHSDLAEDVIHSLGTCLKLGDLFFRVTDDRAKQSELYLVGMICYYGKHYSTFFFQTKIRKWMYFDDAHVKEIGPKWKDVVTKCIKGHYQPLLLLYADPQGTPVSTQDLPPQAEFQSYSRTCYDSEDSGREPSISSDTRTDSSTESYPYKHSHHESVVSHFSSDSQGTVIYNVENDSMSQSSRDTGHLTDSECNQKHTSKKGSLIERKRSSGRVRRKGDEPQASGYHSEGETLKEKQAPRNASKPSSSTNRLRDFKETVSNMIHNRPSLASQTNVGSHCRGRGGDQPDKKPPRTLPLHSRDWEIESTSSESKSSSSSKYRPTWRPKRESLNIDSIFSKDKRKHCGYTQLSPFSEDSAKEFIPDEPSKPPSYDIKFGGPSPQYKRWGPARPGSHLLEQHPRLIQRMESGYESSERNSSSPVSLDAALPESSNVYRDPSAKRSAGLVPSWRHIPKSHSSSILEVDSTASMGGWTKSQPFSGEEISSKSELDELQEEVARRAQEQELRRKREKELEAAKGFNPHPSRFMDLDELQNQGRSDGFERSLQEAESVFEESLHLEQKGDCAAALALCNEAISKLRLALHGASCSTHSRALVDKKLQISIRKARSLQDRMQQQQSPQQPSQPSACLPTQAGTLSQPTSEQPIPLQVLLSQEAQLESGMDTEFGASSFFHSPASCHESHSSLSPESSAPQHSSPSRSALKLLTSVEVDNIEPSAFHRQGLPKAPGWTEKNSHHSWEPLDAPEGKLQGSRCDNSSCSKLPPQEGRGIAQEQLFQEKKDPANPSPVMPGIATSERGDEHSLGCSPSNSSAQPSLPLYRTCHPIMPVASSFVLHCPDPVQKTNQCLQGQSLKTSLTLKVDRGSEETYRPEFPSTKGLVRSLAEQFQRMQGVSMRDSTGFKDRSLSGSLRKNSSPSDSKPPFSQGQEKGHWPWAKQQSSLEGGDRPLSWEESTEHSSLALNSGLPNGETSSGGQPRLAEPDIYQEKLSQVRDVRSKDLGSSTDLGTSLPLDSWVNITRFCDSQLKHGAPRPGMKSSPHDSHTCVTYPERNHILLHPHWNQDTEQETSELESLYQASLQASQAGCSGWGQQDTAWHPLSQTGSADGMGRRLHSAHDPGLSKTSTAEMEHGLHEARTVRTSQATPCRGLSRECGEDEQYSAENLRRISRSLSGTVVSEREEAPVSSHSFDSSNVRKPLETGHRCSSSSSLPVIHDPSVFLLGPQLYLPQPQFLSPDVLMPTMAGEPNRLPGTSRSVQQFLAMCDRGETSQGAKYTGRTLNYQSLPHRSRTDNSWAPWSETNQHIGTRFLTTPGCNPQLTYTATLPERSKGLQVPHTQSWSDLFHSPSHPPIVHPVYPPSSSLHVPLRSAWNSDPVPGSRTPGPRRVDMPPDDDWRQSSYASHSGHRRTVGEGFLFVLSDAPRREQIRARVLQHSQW
Summary of the method: as §1

USP7 = USP7 (UniProt Q93009)
Chain of USP7 (Q93009 whole entry, looked up): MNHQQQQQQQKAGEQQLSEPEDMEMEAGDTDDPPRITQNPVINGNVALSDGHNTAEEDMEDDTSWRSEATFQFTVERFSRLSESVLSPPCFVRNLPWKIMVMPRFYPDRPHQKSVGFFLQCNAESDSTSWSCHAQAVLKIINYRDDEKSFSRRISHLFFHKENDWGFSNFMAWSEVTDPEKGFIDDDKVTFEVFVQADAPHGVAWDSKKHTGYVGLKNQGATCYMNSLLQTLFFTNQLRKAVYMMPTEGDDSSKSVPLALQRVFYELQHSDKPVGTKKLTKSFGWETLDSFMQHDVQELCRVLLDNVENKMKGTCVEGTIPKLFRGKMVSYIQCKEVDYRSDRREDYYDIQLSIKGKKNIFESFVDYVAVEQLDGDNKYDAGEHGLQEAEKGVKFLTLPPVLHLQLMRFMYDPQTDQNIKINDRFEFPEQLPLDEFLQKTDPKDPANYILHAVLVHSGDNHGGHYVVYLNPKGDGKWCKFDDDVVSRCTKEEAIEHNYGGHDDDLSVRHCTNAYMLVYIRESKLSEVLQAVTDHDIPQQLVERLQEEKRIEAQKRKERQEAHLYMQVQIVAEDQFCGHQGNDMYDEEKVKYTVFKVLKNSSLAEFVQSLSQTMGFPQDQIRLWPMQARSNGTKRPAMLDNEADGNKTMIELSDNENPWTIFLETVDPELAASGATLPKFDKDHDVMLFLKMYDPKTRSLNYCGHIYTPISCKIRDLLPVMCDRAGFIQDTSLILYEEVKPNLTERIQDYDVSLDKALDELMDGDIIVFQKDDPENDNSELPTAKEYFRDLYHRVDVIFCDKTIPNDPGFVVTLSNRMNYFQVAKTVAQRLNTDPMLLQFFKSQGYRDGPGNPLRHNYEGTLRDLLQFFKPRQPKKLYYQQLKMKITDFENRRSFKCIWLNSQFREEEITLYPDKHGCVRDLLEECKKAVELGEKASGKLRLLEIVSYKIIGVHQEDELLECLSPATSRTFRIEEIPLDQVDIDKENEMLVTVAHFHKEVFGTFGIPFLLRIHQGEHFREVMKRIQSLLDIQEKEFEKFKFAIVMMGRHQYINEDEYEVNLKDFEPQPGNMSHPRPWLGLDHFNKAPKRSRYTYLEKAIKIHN
Summary of the method: as §1

USP8 = target: T5, USP8 (UniProt P40818)
T5 sequence (whole entry): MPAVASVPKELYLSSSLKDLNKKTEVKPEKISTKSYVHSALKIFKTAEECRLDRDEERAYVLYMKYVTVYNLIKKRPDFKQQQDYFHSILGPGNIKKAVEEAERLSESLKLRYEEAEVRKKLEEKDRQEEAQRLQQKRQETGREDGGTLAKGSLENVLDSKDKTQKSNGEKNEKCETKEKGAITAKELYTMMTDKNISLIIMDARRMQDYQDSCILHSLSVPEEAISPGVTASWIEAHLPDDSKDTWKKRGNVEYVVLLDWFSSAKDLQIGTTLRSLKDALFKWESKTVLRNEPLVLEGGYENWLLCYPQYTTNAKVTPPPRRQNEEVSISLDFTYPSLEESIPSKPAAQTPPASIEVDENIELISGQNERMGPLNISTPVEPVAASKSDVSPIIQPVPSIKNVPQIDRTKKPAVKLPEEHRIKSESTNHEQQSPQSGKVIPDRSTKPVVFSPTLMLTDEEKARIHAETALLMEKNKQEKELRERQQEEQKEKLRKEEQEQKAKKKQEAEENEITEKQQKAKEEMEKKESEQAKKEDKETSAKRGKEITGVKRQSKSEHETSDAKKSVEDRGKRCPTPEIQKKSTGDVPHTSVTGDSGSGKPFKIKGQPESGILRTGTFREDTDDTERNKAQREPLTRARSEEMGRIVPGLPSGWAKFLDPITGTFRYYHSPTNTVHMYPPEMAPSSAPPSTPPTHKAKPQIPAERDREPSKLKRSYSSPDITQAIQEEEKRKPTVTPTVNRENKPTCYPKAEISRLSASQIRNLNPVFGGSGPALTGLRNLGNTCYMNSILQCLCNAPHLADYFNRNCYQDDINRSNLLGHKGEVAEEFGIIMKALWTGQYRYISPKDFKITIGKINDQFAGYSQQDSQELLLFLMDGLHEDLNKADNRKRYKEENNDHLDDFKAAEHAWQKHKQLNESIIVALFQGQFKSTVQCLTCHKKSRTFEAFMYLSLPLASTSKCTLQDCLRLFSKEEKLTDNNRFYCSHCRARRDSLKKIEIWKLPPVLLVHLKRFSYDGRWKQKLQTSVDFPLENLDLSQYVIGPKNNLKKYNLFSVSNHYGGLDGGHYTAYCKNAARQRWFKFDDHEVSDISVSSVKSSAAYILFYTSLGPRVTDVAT
Summary of the method: as §1

Measured: log2 ratio of Biotin-Ahx-Ub-VS probe labelling

N#Cc1ccc(Cl)cc1NC(=O)CCl
inactive: USP42 -0.385 | USP46 0.0423 | USP47 -0.413 | USP48 -0.305 | USP5 -0.153 | USP54 -0.514 | USP7 -0.47 | USP8 -0.0467
